# Where “and” joins values, the source holds several entries; their conditions need not be identical. Identical values can stand only once. For some assays here: Results with a measured potency or affinity are listed apart. Calls of active or inactive are those of the source. Unless noted, no stated cut-off is given here; in the data, active means parasite load remaining mostly below about 12% (no sharp cut-off); inactive means mostly above about 10%.
# Legend:
# [1] = polyglutamine-triggered caspase-3 activation inhibitors, cell-based (AID 1583); settings: polyglutamine-induced caspase-3 activation, cell assay; stronger effect = higher value;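 tested at 10 µM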
# [2] = suppressors of polyQ aggregation in yeast, 75Q-TubU reporter (AID 1593); settings: Yeast 75Q polyglutamine aggregation reporter
# [3] = rescue of polyQ-huntingtin neuronal dysfunction in worms, whole organism, C. elegans mechanosensory neurons, N-terminal huntingtin (AID 1599); settings: touch response, stronger effect = higher value
# [4] = inhibitors of mitochondrial cytochrome c release, biochemical, purified mitochondria (AID 1603); settings: stronger effect = lower value;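 further: mouse liver mitochondria challenged with calcium chloride; signal normalized to the plate average as 100%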
# [5] = inhibitors of polyQ protein aggregation (AID 1604); settings: polyglutamine-induced protein aggregation inhibition assay; stronger effect = higher value; tested at 2.5 µM
# [6] = enhancers of glutamate uptake in motor neurons, MN-1 cell line (AID 1612); settings: MN-1 motor neuron cells, stronger effect = higher value;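 further: tested at 1 µM final; 0% = mean of DMSO vehicle wells on each plate; positive means more glutamate uptake than control and negative means less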
# [7] = suppressors of polyglutamine aggregation in yeast, 75Q-TubH (AID 1616); settings: S. cerevisiae 75Q-TubH polyglutamine aggregation suppression; stronger effect = higher value
# [8] = liver-stage malaria parasite growth inhibition, primary screen, cell-based, HepG2, luciferase luminescence, HepG2 viability (AID 624349);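 further: 100% = mean of DMSO negative control wells on the same plate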; settings: P. berghei liver stage in HepG2, luciferase luminescence, concentration not given here; parasite load remaining: stronger effect = lower value; viability: measured here: HepG2 viability without parasites
# [9] = differential killing of epithelial or mesenchymal cells, primary screen, imaging, PC-3E GFP, TEM4-18 mCherry, co-culture (AID 1345086;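 active means compounds killing one labelled cell type while sparing the other, by normalised counts and ratio limits, not self-fluorescent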;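 on all read-outs here: cells exposed to compound for 72 h before imaging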;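 on red/green cell ratio (normalised): normalised mesenchymal count divided by normalised epithelial count so high means epithelial killing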); settings: imaging cell counts, at 1 µM; for red/green cell ratio (normalised): actives lie on both sides, counts scaled to control wells, 1 = unselective
# [10] = sensitizers of A549 cells to miR-34 induction, primary screen, imaging, A549 dox-inducible miR-34, nuclei and caspase counts (AID 1347080;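 active means compounds whose cell count with miR-34 switched on is under 0.7 times the count with it off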); settings: A549 miR-34 inducible, Hoechst nuclei count, 48 h
# [11] = reducers of polyQ inclusions in PC12 cells, cell-based, NGF-treated PC12, GFPQ80 (AID 1614); settings: PC12 NGF-treated GFP-polyQ80 inclusion reduction;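 further: lower means fewer inclusions and 0 means no inclusions at all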
# [12] = viability rescue of complex I mutant cybrids, primary screen, cell-based, galactose medium, ATP luminescence (AID 1645843;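 active means z-score of at least 1.8 in each of two replicates, scored against plate mean and spread of sample wells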;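 further: positive z means more ATP and so rescue of galactose-driven cybrid death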); settings: complex I mutant cybrid cells, 72 h, stronger effect = higher value
# [13] = measured here: epithelial PC-3E GFP cell survival
# [14] = measured here: mesenchymal TEM4-18 mCherry cell survival
# [15] = stronger effect = lower value, cell number ratio, induced over uninduced
# [16] = measured here: relative caspase fold change +Dox/-Dox
# [17] = measured here: total cells with miR-34 induction, stronger effect = lower value
# [18] = measured here: total cells without miR-34 induction
Compound,inhibition [1] [%],score [2],rescue above control [3],cytochrome c release ratio [4],inhibition of aggregation [5] [%],glutamate uptake change [6] [%],aggregation suppression score [7],parasite load remaining [8],viability [8],red/green cell ratio (normalised) [9],"normalised cell number [9, 13]","normalised cell number [9, 14]","fold change [10, 15]","fold change [10, 16]","cell count [10, 17]","cell count [10, 18]",inclusion score [11],z-score [12]
C#C[C@]1(OC(C)=O)CCC2C3CCC4=CC(=O)CC[C@@H]4C3CC[C@@]21C (stereo not given in full),17.5,0.07,0.31,1.09,7.32,12.7,0.237,88.9% (inactive) and 45.6% (inactive),69.5% and 94.9%,1.18 (inactive),1,1.17,0.881 (inactive),2.11,10900,12400,,
C[C@H](CCC(=O)O)[C@H]1CCC2C3C(CC[C@@]21C)[C@@]1(C)CC[C@@H](O)C[C@H]1C[C@H]3O (stereo not given in full),13.5,-0.55,-0.69,0.92,21.1,-19.3,0.165,96.5% (inactive) and 33.9% (inactive),70.7% and 87%,1.27 (inactive),0.99,1.25,0.893 (inactive),3.03,10800,12100,,
CCCCCC(=O)O[C@]1(C(C)=O)CCC2C3CCC4=CC(=O)CC[C@]4(C)C3CC[C@@]21C (stereo not given in full),18.1,-0.83,-3.14,0.32,35,9.62,0.43,13.1% (inactive) and 0.105% (inactive),72.1% and 76.8%,1.01 (inactive),1.08,1.09,0.912 (inactive),1.72,7140,7840,,
C[C@H]1O[C@@H](O[C@H]2[C@@H](O)C[C@H](O[C@H]3[C@@H](O)C[C@H](O[C@H]4CC[C@]5(C)C6C[C@@H](O)[C@]7(C)[C@@H](C8=CC(=O)OC8)CC[C@]7(O)C6CC[C@@H]5C4)O[C@@H]3C)O[C@@H]2C)C[C@H](O)[C@@H]1O (stereo not given in full),80,1.17,0,0.9,88.9,-3.95,1.34,1.4% (inactive) and 1.3% (inactive),36.1% and 54.9%,0.68 (inactive),1.14,0.77,0.434 (active),2.23,193,445,1.5,
Cn1nnnc1SCC1=C(C(=O)O)N2C(=O)C(NC(=O)C(O)c3ccccc3)C2SC1 (stereo not given),15.1,1.62,-1.89,1.02,39.4,14.2,1.25,39.2% (inactive),86%,0.9 (inactive),1.03,0.93,0.886 (inactive),4.15,11200,12600,2,
CCC[C@@H]1C[C@@H](C(=O)N[C@H]([C@H]2O[C@H](SC)[C@H](O)[C@@H](O)[C@H]2O)[C@H](C)O)N(C)C1,3.68,1.23,8.96,0.99,67.6,-19.8,1.16,81.5% (inactive) and 50.6% (inactive),72.6% and 86.3%,1.04 (inactive),1.09,1.13,0.939 (inactive),2.92,11900,12700,2,
C[C@]12C=CC(=O)C=C1CCC1C2C(=O)C[C@@]2(C)C1CC[C@]2(O)C(=O)CO (stereo not given in full),10.6,1.16,5.79,0.79,-17.6,-8.9,1.29,71.9% (inactive) and 35.5% (inactive),73% and 91%,1.16 (inactive),0.94,1.1,0.854 (inactive),2.55,10500,12300,2,
C[C@]12CCC3c4ccc(OS(=O)(=O)O)cc4CCC3C1CCC2=O (stereo not given in full),,,,,,,,45.1% (inactive),102%,0.91 (inactive),0.94,0.86,0.918 (inactive) and 0.865 (inactive),1.03 and 4.55,9150 and 11800,9970 and 13700,,0.9 (inactive)
C#C[C@]1(O)CCC2C3CCC4=C(CCC(=O)C4)C3CC[C@@]21C (stereo not given in full),-10.6,0.8,-0.46,1.11,55.6,-10.2,0.537,73.4% (inactive) and 48.3% (inactive),71.3% and 92%,1.12 (inactive),1.18,1.32,0.929 (inactive),1.51,11200,12100,,
CC(=O)O[C@]1(C(C)=O)CCC2C3C=C(Cl)C4=CC(=O)[C@@H]5C[C@@H]5[C@]4(C)C3CC[C@@]21C (stereo not given in full),22.9,0.66,-6.61,1.14,61,14.6,0.413,90.2% (inactive) and 39.4% (inactive),70.9% and 86.5%,0.81 (inactive),1.12,0.91,0.907 (inactive),1.85,11200,12400,1,
C#C[C@]1(O)CCC2C3CCc4cc(OC)ccc4C3CC[C@@]21C (stereo not given in full),,,,,,,,13.7% (inactive),131%,1.01 (inactive),1.1,1.11,0.913 (inactive) and 0.85 (inactive),1.29 and 1.24,8740 and 9660,9570 and 11400,,-1.44 (inactive)
C[C@]12CCC3c4ccc(O)cc4CCC3C1CC[C@@H]2OC(=O)CCC1CCCC1 (stereo not given in full),30.9,-0.35,-0.57,0.97,94.4,-6.63,0.396,77.3% (inactive) and 37.9% (inactive),74.2% and 90.6%,1.54 (inactive),0.83,1.27,1 (inactive),1.31,11300,11300,,

# From PubChem BioAssay
